Hits are enriched below; roughly 1.7% of the tested compounds scored in any of these assays.
CCHFV vOTU inh: CCHFV vOTU protease inhibition | inhibition, % at 11.5 µM | AID 651958 | hit rate 0.55% among 370,000 | Pep-AMC fluorescence; in the data active = inhibition above about 30%
PriA SSB inh: K. pneumoniae PriA-SSBct interaction inhibition | AlphaScreen SSBct-PriA binding, biotinylated peptide | inhibition, % at 33 µM | hit rate 0.6% among 430,000; in the data active = inhibition mostly above about 37%, no sharp cut-off; inactive = mostly below about 20%
VHR inh abs: inhibitors of human VHR1 phosphatase (DUSP3). inhibition, % at 13.3 µM. hit rate 0.52% among 290,000. recombinant VHR phosphatase, pNPP absorbance; in the data active = inhibition above about 50%
Target sequence (P51452 whole entry, looked up): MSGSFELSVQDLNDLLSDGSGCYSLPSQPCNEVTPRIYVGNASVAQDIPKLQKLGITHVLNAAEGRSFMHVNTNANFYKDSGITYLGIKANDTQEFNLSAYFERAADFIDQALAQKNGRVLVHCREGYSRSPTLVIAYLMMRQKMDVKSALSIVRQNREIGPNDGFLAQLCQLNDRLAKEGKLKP
RecA splice inh: Mtb RecA intein splicing inhibition; P9WHJ3; cell-free RecA intein splicing, fluorescence; inhibition, % (no concentration beside the values); hit rate 0.75% among 290,000; in the data active = inhibition above about 30%
SARS 3CLpro inh: SARS-CoV 3CLpro protease inhibition | P0C6X7 | recombinant SARS-CoV 3CLpro, quenched FRET peptide cleavage | inhibition, % at 6 µM | hit rate 0.14% among 290,000; in the data active = inhibition above about 12%
Hits are given with their value; . = inactive; / = no result shown; + = active, no number.

SMILES	CCHFV vOTU inh	PriA SSB inh	VHR inh abs	RecA splice inh	SARS 3CLpro inh
Cc1[nH]c2ccccc2c1/C=N/NC(=O)c1ccc(N)cc1	.	/	58	.	.
COc1cc(C(=O)n2nc(C)c(Sc3ccc(Cl)cc3)c2C)cc(OC)c1OC	/	.	/	/	/
O=C(O)c1cccn2cc(-c3ccccc3)nc12	/	.	/	/	/
CS(=O)(=O)N1CCC(C(=O)NCC2CCN(C(=O)c3cccnc3)CC2)CC1	/	.	/	/	/
COc1ccc(CCNS(=O)(=O)c2ccc3c(c2)CCN3C(=O)C2CC2)cc1OC	.	.	.	.	.
COc1cc(-c2cc(C(=O)NCC3CCCN3c3ccccc3)[nH]n2)cc(OC)c1OC (centres undefined)	/	59	/	/	/
Cc1cc(C)cc(NC(=O)CSc2ncc(CO)n2CC(=O)NCc2ccc(Cl)cc2)c1	/	.	/	/	/
O=C(NC1CCCC1)C(c1cccnc1)N(Cc1ccccc1)C(=O)c1csnn1 (centres undefined)	.	.	53	/	.
COc1ccccc1CN1CCCC(CN(CCN(C)C)C(=O)c2ccc(C)cc2)C1 (centres undefined)	.	.	51.3	.	.
O=S(=O)(c1ccc(F)cc1)c1snnc1-c1ccccc1	.	.	.	69	.
CCCN1CCCc2cc(CCNC(=O)C(=O)NCc3ccc(OC)cc3)ccc21	/	.	/	/	/
O=C(Nc1nc(-c2ccncc2)cs1)c1ccco1	.	.	.	.	.
COc1ccc(C(=O)COC(=O)C(C)N2C(=O)C3C4CCC(C4)C3C2=O)cc1 (centres undefined)	.	.	.	.	.
NNc1ncnc2c1cnn2-c1ccc(F)cc1	/	73	/	/	/
O=C(Nc1nc(-c2cc(Cl)ccc2Cl)cs1)c1ccno1	/	.	/	/	/
Nc1[nH]n(-c2ccccc2)c(=O)c1N=Nc1cccc2ccccc12	/	.	/	/	/
Cc1cc(F)ccc1S(=O)(=O)NCc1ccc(C(O)c2cccs2)s1 (centres undefined)	/	.	/	/	/
COCCN(CCOC)S(=O)(=O)c1ccc(C(=O)Nc2nc3c(OC)ccc(C)c3s2)cc1	/	.	/	/	/
C=CCCC(=O)NC1CC(O)C(CO)C1 (centres undefined)	/	.	/	/	/
Cn1cnc([N+](=O)[O-])c1Oc1cccc2ccccc12	.	.	.	36.2	.
Oc1ccccc1-c1n[nH]c(-c2ccccn2)n1	/	94	/	/	/
O=C(Cn1nnc2ccccc21)Nc1cc(OCc2ccc3c(c2)OCO3)ncn1	/	.	/	/	/
CCCC(=O)Nc1[nH]c(=S)c(C#N)c(-c2ccc(OC(=O)CCC)cc2)c1C#N	/	97	/	/	/
C=CC(=O)Nc1cccc(N(C)c2ccnc(Nc3ccc(N4CCN(C)CC4)cc3)n2)c1	/	57	/	/	/
O=C(Cn1c(=O)oc2ccccc21)NCCCn1ccnc1-c1ccccc1	/	.	/	/	/
SMILES	CCHFV vOTU inh	PriA SSB inh	VHR inh abs	RecA splice inh	SARS 3CLpro inh
Cc1cc(C(=O)N/N=C/c2c(CO)cnc(C)c2O)c2ccccc2n1	.	/	.	.	.
O=C(CC1CSc2nccc(=O)n21)NC1CCCCCC1 (centres undefined)	/	.	/	/	/
COc1ccc2cc(C(=O)N3CCN(C(=O)c4cnn5ccccc45)CC3)[nH]c2c1	/	.	/	/	/
O=S(=O)(NC[C@H]1CCCN1c1ccccc1)c1cccc2ccccc12	/	32.0	/	/	/
Cc1ccsc1/C=N/NC(=O)c1nnn(-c2nonc2N)c1C	.	/	56.2	/	.
NS(=O)(=O)c1ccc(Nc2ccc3cc(S(=O)(=O)N4CCCCC4)ccc3n2)cc1	.	.	.	.	.
Cc1cccc(-n2nnc(C(=O)NC3CCCc4ccccc43)c2N)c1 (centres undefined)	.	.	52	.	.
NC(=O)c1ccsc1NC(=O)CCS(=O)(=O)c1ccc(Cl)cc1	.	.	/	/	/
CC(C)Oc1ccccc1C=NNc1ccccc1[N+](=O)[O-]	/	82.1	/	/	/
O=C(NC(=S)N1CCN(c2ccc([N+](=O)[O-])cc2)CC1)c1ccco1	.	.	53	.	.
Cc1ccc(S(=O)(=O)N2C(c3ccc(Cl)c(Cl)c3)CC=C(C(=O)O)C2c2cccc(Cl)c2)cc1 (centres undefined)	.	/	/	/	/
CCOC(=O)c1c(NC(=O)c2cc(OC)c(OC)c(OC)c2)sc(C)c1-c1ccc(Cl)cc1	/	.	/	/	/
CCCNC(=O)Cn1c(=O)n(CC(=O)N2CCCCC2)c(=O)c2sccc21	.	.	55.5	.	.
CC(C)(C)C1CCC(=NNC(=O)c2cc3c(s2)CCCC3)CC1 (centres undefined)	.	.	.	.	.
Cc1ccc(S(=O)(=O)c2nc(-c3ccccc3)oc2S(=O)(=O)CC(=O)N2CCCC2)cc1	/	.	/	/	/
Cc1nc(-n2cccc2)sc1C(=O)Nc1nc2c(s1)C(=O)NCCC2	/	+	/	/	/
CC(C)(C)C(=O)c1sc(Nc2ccccc2)nc1N	.	40.3	.	.	.
CN(C)c1ccc(NC(=O)c2ccc(N3CCOCC3)nc2)cc1	.	.	52	.	.
Cc1ccc(NC(=O)CS(=O)(=O)c2cn(C)c3ccccc23)c(C)c1	.	104	.	.	/
CCCN1CCCc2cc(CCNS(=O)(=O)c3ccc(NC(=O)C(C)C)cc3)ccc21	/	60.0	/	/	/
O=C(NC(=S)NNC(=O)c1ccccc1O)c1cccs1	.	45.3	.	.	.
